Laboratory results reported in PubChem BioAssay (NCI).
About 83,000 compounds went through this panel and 20% of them were active in at least one assay; those are over-represented in the sample as a whole.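 Cell lines were cultured in 96-well plates, exposed to a single compound concentration, and assessed for percent growth 48 hours later.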 Unmarked numbers belong to inactive results. The source made the active and inactive calls. The calls were made as follows: active = growth percent below 10; inactive = the rest.

Tested on: MCF7 breast
Assay: NCI-60 one-dose screen, 48 h (100 = growth as untreated, 0 = no growth, -100 = all killed)
Conditions: 10 µM unless noted

Going from `CC(=O)N(C)N=Nc1ccc(C)cc1` to `CCOC(=O)CNC(=O)Sc1ccc(C(C)(C)C)cc1`, the growth falls from 106% to 99.3%.

First: COc1cc(C(=O)N2CCN(c3ccccc3)CC2)c2ccccc2n1
Second: CCNC(=O)OCCc1c2ccccc2nc2ccccc12
The growth of the first is lower: 15.8% for the first, 89.6% for the second.

Going from `O=c1n(CC2CO2)c(=O)n(CC2CO2)n1CC1CO1` (configuration not stated) to `Cc1cc(CC(=O)NCCO)n(CCO)c(=O)c1`, the growth rises from 31% to 102%.

First: Cc1ccc(N2C(=O)c3cccc4c(N)c(S(=O)(=O)O)cc(c34)C2=O)cc1
Second: NNC(=O)N/N=C1\C(=O)N(c2nccs2)C(=O)C(=O)C1c1nc2ccccc2s1 (configuration not stated)
The growth of the first is higher: 110% for the first, 98.5% for the second.

Going from `S=C=Nc1ccc2ccccc2c1` to `NC(=S)N/N=C/c1ccc(OC(=O)COc2ccccc2)cn1`, the growth falls from 101% to 22.9%.

Going from `Oc1cccnc1CN1CCCC1` to `CN1CCCN(C(c2ccccc2)c2ccc(Cl)cc2)CC1` (configuration not stated), the growth falls from 93.9% to 80.6%.

First: O=C1C=C(c2ccccc2)C(O)(c2ccccc2)C1 (configuration not stated)
Second: O=C1Nc2ccccc2/C1=C\c1ccccc1O
The growth of the first is higher: 98.2% for the first, 65.5% for the second.

Going from `Cc1cc(C)cc(OCC(=O)O)c1` to `CCOC(=O)c1cc(C)[nH]c(=O)c1C#N`, the growth rises from 97.7% to 104%.

Compared with `Cc1cccc(C)c1NC(=S)/N=C\c1c(O)[nH]c(=O)[nH]c1=O`, `Cc1cc(NC(=O)c2ccccc2)c(Cl)cc1N` is lower in growth: 93.6% for the first, 84.9% for the second.

Going from `O=[N+]([O-])c1c(O)c(CNCCCO)cc(CNCCCO)c1O` to `Oc1cc(O)c2c(c1)O[C@H](c1ccc(O)c(O)c1)[C@@H](O)C2`, the growth falls from 112% to 104%.

Going from `CN(C)c1ccc2c(N(C)C)cc(N(C)C)nc2c1` to `Cc1cccc(-[n+]2noc(N)n2)c1`, the growth rises from 13.9% to 76%.

Compared with `O=S(Cc1ccccc1)/C(=C/NC(=S)Nc1cc(Cl)ccc1Cl)c1ccccc1` (configuration not stated), `N#C/C(=C\c1ccc(C#N)cc1)C(=O)c1ccccc1` is higher in growth: 96.9% for the first, 97.5% for the second.

First: CCCCn1cnc2c(=O)[nH]cnc21
Second: CCC(=O)C1C(=O)c2ccccc2C1=O
The growth of the first is lower: 98.2% for the first, 105% for the second.

First: CCCCCCCCCCC(=O)CCCCCCCCCC
Second: O=C1C=C[C@H](O)[C@@]2(CO)O[C@@H]12
The growth of the first is higher: 101% for the first, 42.9% for the second.

Compared with `c1ccc(Nc2ccccn2)nc1`, `C(=C\c1ccncc1)/c1ccncc1` is higher in growth: 84.9% for the first, 128% for the second.

With `COc1ccc(Br)c2c1C(=O)CC2` the growth was 107%.

In the case of `CCOC(=O)c1ccc(NC(=O)Nc2nccs2)cc1`, the growth is reported as 0.495% (active).
For `CCCCCCCCCCCCSC1=C(Cl)C(=O)C(OC)=C(OC)C1=O`, the growth was 6.48% (active).
For `NC(=S)c1c(N)n(C2OC(CO)C(O)C2O)c2ncnc(N)c12` (configuration not stated), the growth was -11.6% (active).
With `C[n+]1c(/C=C\C=C\N2CCCCC2)sc2ccccc21` the growth was 4.75% (active).
In the case of `NC(CCl)=NCC12CC3CC(CC(C3)C1)C2`, the growth is reported as -29.1% (active).
With `COC1=C(OC)C(=O)C(SC/C=C(\C)CCCC(C)CCCC(C)CCCC(C)C)=CC1=O` (configuration not stated) the growth was 4.9% (active).
